ClpP mod: qHTS Assay for Activators of ClpP | AID 651965, 2013 | ATP-dependent Clp protease proteolytic subunit (Bacillus subtilis (strain 168)), P80244 | purified B. subtilis ClpP, FRET peptide cleavage, 20 min | 340,000 compounds, 1.9% hits | Potency, µM (series often up to 57.5 µM), for the others: at the top dose activity change, negative = active; active = well fitted falling curve with a large enough effect; inconclusive = small, poorly fitted or top-dose-only effect; inactive = no such curve, though single readings can be large or run the other way; note: potency is the fitted concentration of half-maximal effect; the source files actives as falling curves though it sought activators and does not explain the sign; nearly all actives have a fitted effect of over 65% in size
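ClpP 10 microg/mL final, pH 8 Tris/KCl buffer with BSA, glycerol, Tween-20; compound pinned in; FRET-FV substrate; RT 20 min; Ex320/Em430; ΔFRET vs ADEP 5.8 microM, DMSO, no enzyme.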
KCNH2 3.1 block: qHTS for Inhibitors of KCHN2 3.1: Mutant qHTS. U2OS KCNH2 3.1, thallium flux FluxOr; active compounds read low. Potassium voltage-gated channel subfamily H member 2, brain isoform KCNH2 3.1 (human). 340,000 compounds, 0.95% hits. activity change, % (tested at about 1.8 µM);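 active = maximum activity change below -70%; inconclusive = maximum activity change from -70% to -50%; inactive = maximum activity change above -50%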;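 note: thallium influx rate constant from kinetic fluorescence after stimulation buffer; % is set by controls: 0 for no effect and ±100 for the full control effect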
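Measured as rate of thallium-driven FluxOr signal in transduced U2OS cells carrying the 3.1 channel, read kinetically for 2 min upon stimulation; values are rate constants scaled to DMSO control wells.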
LDHA block: qHTS assay for inhibitors of human lactate dehydrogenase. activity change, % (values are at about 110 or 230 µM). L-lactate dehydrogenase A chain (Homo sapiens), P00338. purified LDHA, NADH/diaphorase-resazurin fluorescence; active compounds read low. 480,000 compounds, 0.15% hits; in the data active = activity change below about -30%; inconclusive = mostly about -25% to -30%;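 note: plate controls were DMSO wells for no effect and wells without enzyme for full effect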
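Resorufin fluorescence (ex540/em590), read at 0 and 20 min after diaphorase/resazurin addition, reports the NADH left after a 5 min room-temperature reaction of 2 nM human LDH5 with 0.06 mM NADH and 0.2 mM pyruvate.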
12-LOX inh: Primary qHTS assay for inhibitors of human arachidonate 12S-lipoxygenase (ALOX12): Round 2; purified 12hLO, xylenol orange hydroperoxide absorbance; 580,000 compounds, 1.1% hits; AID 1671190, 2021; Potency, µM (series often up to 108 µM), without a hit: at the highest dose activity change, negative = inhibition, actives largely listed as inhibitors; active = well fitted inhibition curve with a large enough effect; inconclusive = small, poorly fitted or top-dose-only effect, or another doubt; inactive = no such curve, though single readings can be large or run the other way; note: potency is the fitted concentration of half-maximal effect; % is set by controls: 0 for no effect and ±100 for the full control effect
Target sequence (P18054 whole entry, looked up): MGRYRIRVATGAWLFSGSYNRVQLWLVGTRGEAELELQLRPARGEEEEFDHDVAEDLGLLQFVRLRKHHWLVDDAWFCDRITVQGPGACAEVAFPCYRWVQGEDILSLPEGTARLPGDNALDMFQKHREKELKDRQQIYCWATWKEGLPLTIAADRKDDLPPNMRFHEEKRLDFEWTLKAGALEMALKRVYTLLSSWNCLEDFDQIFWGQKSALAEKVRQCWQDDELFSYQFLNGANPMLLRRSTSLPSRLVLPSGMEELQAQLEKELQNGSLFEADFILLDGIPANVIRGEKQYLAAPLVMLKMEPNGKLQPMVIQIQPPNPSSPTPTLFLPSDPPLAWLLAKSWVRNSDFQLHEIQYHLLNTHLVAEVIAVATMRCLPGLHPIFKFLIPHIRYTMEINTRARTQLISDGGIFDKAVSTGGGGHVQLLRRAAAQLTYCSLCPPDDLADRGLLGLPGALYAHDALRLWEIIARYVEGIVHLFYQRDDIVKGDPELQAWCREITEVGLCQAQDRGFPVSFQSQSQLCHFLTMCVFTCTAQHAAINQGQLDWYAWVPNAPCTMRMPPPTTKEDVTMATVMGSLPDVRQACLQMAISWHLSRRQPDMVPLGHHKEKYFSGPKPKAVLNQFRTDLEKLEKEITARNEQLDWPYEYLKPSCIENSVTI
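Purified human 12hLO at 150 nM in 25 mM Hepes, 0.01% Triton X-100, pH 7.0, preincubated 15 min at room temperature with compound. Reaction started with 40 uM arachidonic acid, 30 min at room temperature. Hydroperoxide measured by Fe-xylenol orange, 573/405 nm absorbance ratio.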
BCR signal inh: qHTS Assay to Find Inhibitors of Chronic Active B-Cell Receptor Signaling. ABC-DLBCL IkBa-CBG/CBR reporter, luminescence ratio, 4 h. Potency, µM (titrated, usually from 46.1 µM), for the others: at the top dose activity change, negative = inhibition, most hits filed as inhibitors. 340,000 compounds, 0.05% hits. AID 493014, 2011; active = well fitted inhibition curve with a large enough effect in the signal ratio, with a control signal flat, not every such curve was filed as active; inconclusive = small, poorly fitted or top-dose-only effect, or effect the other way, or a change in a side signal; the % refers to the signal ratio;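 note: potency is the fitted concentration of half-maximal effect; plate controls were basal doxycycline-induced cells for no effect and cells given 10 µM MG132 for full effect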
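TMD8 human ABC-DLBCL cells with doxycycline-inducible IκBα–green luciferase fusion and unfused red luciferase, in 0.5% FBS medium; compounds up to 46 uM, 4 h at 37C. Green/red luminescence ratio, filter-overlap corrected, fitted to concentration-response curves.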
KCNH2 WT inh: qHTS for Inhibitors of KCHN2 3.1: Wildtype qHTS; U2OS, BacMam KCNH2, thallium flux FluxOr; active compounds read low; 340,000 compounds, 0.37% hits; Voltage-gated inwardly rectifying potassium channel KCNH2 (Homo sapiens), Q12809; activity change, % at 1.84 µM;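 active = maximum activity change below -70%; inconclusive = maximum activity change between -70% and -50%; inactive = maximum activity change above -50%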; note: % is set by controls: 0 for no effect and ±100 for the full control effect
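U2OS cells transduced with wild-type KCNH2 virus are loaded with FluxOr dye for 45 min, and thallium flux is measured in kinetic reads before and after stimulation buffer. Rate constants are normalized to DMSO controls.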
The depositor's hits bear a star; ? = inconclusive; . = no result given; [ ] = remark or other dose. A selection: hits, their analogues and other compounds. The true share with any hit is near 3%.

SMILES	ClpP mod	KCNH2 3.1 block	LDHA block	12-LOX inh	BCR signal inh	KCNH2 WT inh
Cc1ccc(O)c(NC2=C(Cl)C(=O)N(Cc3ccccc3)C2=O)c1	1.0%	-26.5	8.2	5.62µM*	?	-7.7
N#C/C(=C\c1cn(CCOc2ccccc2F)c2ccccc12)C(=O)NCc1cccs1	-24.1%	-3.7	0.2	-13.0%	-0.2%	2.9
N#Cc1nc(-c2ccc(OCc3ccc(Cl)cc3)cc2)oc1NCCCn1ccnc1	25.1µM*	-2.6	-7.6	19.8%	?	9.8
COc1cccc(C2CC3(CC(C)(C)NC(=S)N3)Oc3cc(O)ccc32)c1 (stereo not given)	5.8%	-5.6	1.0	?	?	3.2
N#Cc1ccc(-c2ccc(OCC(O)CN3CCCCC3)cc2)cc1 (stereo not given)	.	-31.9	-5.0	0.6%	?	54.9
N#CC1=C2SCN(Cc3ccco3)CN2C(=O)CC1c1c(F)cccc1Cl (stereo not given)	-0.4%	10.1	4.0	?	-13.3%	1.0
O=c1c2c(nc3c(-c4ccccc4)c[nH]n13)CCC2	25.1µM*	-12.9	-1.6	2.7%	?	23.3
COc1ccc(S[C@]2(C(=O)NCC(F)(F)F)CC(=O)N[C@@H]2c2ccc(OC)cc2)cc1	.	.	.	31.6µM*	.	.
CC(=O)CC1(C(C#N)C#N)C(=O)Nc2ccccc21 (stereo not given)	.	.	-15.8	-22.2%	.	.
CC(C)(C)CC(=O)Nc1nc2c(s1)C[C@@H]1[C@](C)(CO)[C@H](O)CC[C@@]1(C)[C@@H]2CC(=O)NC1CCCC1	.	.	.	1.9%	.	.
CCN1C(=O)CN(C(=O)c2cccnc2)CC12CCOCC2	.	.	.	5.1%	.	.
COc1cccc(C2CC(=O)N3CN(c4cccc(Cl)c4C)CSC3=C2C#N)c1OC (stereo not given)	-0.5%	6.9	0.8	7.94µM*	?	4.1
CN(CCc1noc(COc2cccc(C(F)(F)F)c2)n1)C(=O)c1cccc(Cl)c1	.	.	-3.7	-5.3%	.	.
COc1ccc(OC)c(C2C3CN(C(C)C)CC=C3C(C#N)=C(N)C2(C#N)C#N)c1 (stereo not given)	-6.5%	19.6	-3.2	0.0%	5.6%	3.9
Cc1cc(S(=O)(=O)N2CCOCC2)ccc1OCC(=O)Nc1ccc(F)c(Cl)c1	.	-13.9	-2.6	9.8%	1.8%	11.4
O=C(O)C/C(=C/c1cccc(O)c1)c1nc2ccccc2o1	.	.	-4.4	-10.8%	.	.
CCCCCOc1ccc(C(=O)CCC(=O)O)cc1	.	.	1.2	?	.	.
CN(C)c1ccc(CCc2ccc(N)cc2)cc1	.	-2.1	-5.1	90.4%	.	-13.0
O=C(CN1CCN(Cc2ccccc2)CC1)N1CCCCCC1	.	-83.2*	-3.7	-19.6%	-8.5%	-1.6
O=C(NCCNc1ccc2ccccc2n1)Nc1cccc2ccccc12	.	.	84.3	19.0%	.	.
CC(C)CC(NC(=O)c1ccc(Cl)cc1)C(=O)OCc1cc([N+](=O)[O-])cc2c1OCOC2 (stereo not given)	22.4µM*	-25.8	-1.0	?	10.0%	10.0
Cc1ccccc1C1=C/C(=C(\SS/C(C(=O)c2ccc(OCC(=O)O)c(Cl)c2Cl)=C2\C=C(c3ccccc3C)SS2)C(=O)c2ccc(OCC(=O)O)c(Cl)c2Cl)SS1	2.4%	2.3	-13.9	5.62µM*	.	-5.4
COCCNC(=O)CSc1nc(-c2ccc(C)cc2)[nH]c1-c1ccc(OC)cc1	?	.	-3.8	-13.8%	.	.
O=C(CNC(=S)N(CCCN1CCOCC1)Cc1cccs1)N1CCCCCC1	.	-180.9*	-4.5	15.6%	?	-148.1*
Cc1ccc(S(=O)(=O)c2c(N)n(NC(=O)c3ccccc3C)c3nc4ccccc4nc23)cc1	31.6µM*	15.5	-2.4	?	?	24.1
SMILES	ClpP mod	KCNH2 3.1 block	LDHA block	12-LOX inh	BCR signal inh	KCNH2 WT inh
c1ccc(Cn2ncc3c2CCCC3NCc2ccsc2)cc1 (stereo not given)	.	.	5.3	?	.	.
COC(=O)c1c(NC(=O)c2ccoc2C)sc2c1CCC2	31.6µM*	8.4	-3.5	-7.6%	0.4%	3.5
CCOc1ccc(CNC(=O)CCS(=O)(=O)Cc2ccc(C)cc2)cc1OC	25.1µM*	-13.8	-4.3	17.4%	?	-14.1
Cc1ccc(NC(=O)c2ccc(-n3cccn3)c([N+](=O)[O-])c2)cc1	-1.1%	1.1	-8.3	-9.5%	?	-6.8
CCOc1ccc(-c2nnc(-c3cccs3)o2)cc1OCC	115.7%	23.6	-1.3	3.7%	2.8%	-2.9
CCC(=O)N1CCCN(Cc2ccncc2)C(c2ccccc2)CC(=O)NCC1 (stereo not given)	.	.	.	19.8%	.	.
CC(=O)Nc1cc(-c2ccc(C(=O)N3CCOCC3)cc2)cn2c(-c3ccccc3)cnc12	25.1µM*	.	2.4	?	.	.
COc1cc(C2CC(=O)N3CN(c4ccccc4C)CSC3=C2C#N)cc(OC)c1OC (stereo not given)	.	.	.	?	-6.0%	.
NCc1ccc(Br)cc1C(F)(F)F	.	.	8.7	4.5%	.	.
O=C(NCCCn1ccnc1)/C(=C\c1ccc(Br)cc1)NC(=O)c1ccccc1F	-2.4%	-110.7*	-10.0	?	4.1%	-129.1*
CCCSc1nnc(N2C(=O)C(O)=C(C(=O)c3ccco3)C2c2ccccc2F)s1 (stereo not given)	-8.4%	-4.7	1.8	39.8µM*	6.2%	-8.3
CCN(CC)c1ccc(NS(=O)(=O)c2ccc3c(c2)CCCC3)cc1C(=O)O	.	.	4.3	7.94µM*	.	.
COc1ccccc1CN1CCN(C(=O)c2ccncc2)CC1	0.4%	-3.6	-30.0*	?	1.6%	4.8
Cc1nc2c(C(=O)NCc3cccs3)cnn2c(C)c1Cc1ccccc1	.	.	.	.	0.6%	.
COc1ccc(SC[C@H](CC(C)C)N2CCN(CCc3ccccc3)CCC2=O)cc1	-0.7%	-106.2*	1.2	-20.2%	-4.4%	-75.0*
COCCn1c(-c2ccc(F)cc2)nc2oc3cc(OC)ccc3c(=O)c2c1=O	-3.8%	-90.8*	-6.5	?	3.7%	-1.9
COCCn1cnnc1SCc1cccc(Cl)c1	.	.	8.8	?	.	.
Cc1ccc(NC(=O)N2CCN(C(=O)c3ccco3)CC2)cc1Cl	0.9%	-2.8	2.6	-11.6%	-1.2%	-2.3
COc1ccc(/C=C(\NC(=O)c2ccc(C)cc2)C(=O)NCCCn2ccnc2)cc1	.	-91.9*	0.1	16.5%	4.6%	?
O=C(NCCN1CCN(C(=O)c2ccc([N+](=O)[O-])cc2)CC1)C(=O)NCc1ccccc1	1.6%	-79.7*	1.4	-4.3%	-1.8%	44.2
